HCV inhibitor: qHTS Assay for Inhibitors of Hepatitis C Virus (HCV). AID 651820, 2012. Potency, µM (highest dose often 41.8 µM), actives largely listed as inhibitors. Huh7.5.1 HCVcc-Cre infection, luciferase reporter, 44 h. 3.4% of 340,000 active; active = well fitted inhibition curve with a large enough effect; inconclusive = small, poorly fitted or top-dose-only effect, or another doubt; inactive = no such curve, though single readings can be large or run the other way
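Luciferase read-out (15 sec integration) after a 15 min room-temperature substrate step quantifies HCVcc-Cre infection. Cells, 1,000 per well, had compound added 4 h post-plating, then virus at ~0.5 moi, and were cultured 44 h.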
FMDV inh: High Throughput Screening for Foot and Mouth Disease Virus Antivirals; Potency, µM (highest dose often 57.9 µM), hits mostly inhibitors; 1.2% of 410,000 active; AID 1159524, 2015; FMDV antiviral cell-based qHTS; calls by dose curve; tested in HEK293T cells; note: read-out not given here; nearly all actives have a fitted effect of over 45% in size
HCMV antiviral: qHTS Assay for inhibitors of the human cytomegalovirus (HCMV); 4.5% of 410,000 active; activity change, negative = inhibition, % at 57.5 µM; HFF cells, HCMV-luciferase reporter, 72 h; active compounds read low; AID 1259415, 2018; in the data active = activity change below about -60%; inconclusive = no clear call, values can overlap the other calls; inactive = above about -39%
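After 16 h attachment at 37C, HFF cells received test compound and HCMV-luciferase (1 PFU/cell); reporter luminescence read 72 h later, data normalized against buffer-only and known inhibitor Salinomycin.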
Lassa entry inh: qHTS for Inhibitors of binding or entry into cells for Lassa Virus. Lassa virus pseudotype entry inhibition, cell reporter. Potency, µM (highest dose often 37.9 µM), most hits filed as inhibitors. 1.2% of 300,000 active; calls by dose curve; tested in HEK293 cells; note: nearly all actives have a fitted effect of over 50% in size
MARV entry inh: qHTS for inhibitors of binding or entry into cells for Marburg Virus; Marburg virus pseudotyped entry inhibition, cell reporter; Potency, µM (top dose mostly 37.8 µM), actives largely listed as inhibitors; 1.8% of 300,000 active; AID 540276, 2011; calls by dose curve; tested in HEK293 cells
Numbers stand for hits; – = inactive; ? = inconclusive; · = no result shown; ! = repeats disagree; [ ] = another dose, or the depositor's remark. Only some compounds are listed: those with a hit (about 7.9% of all), similar ones and a draw of the others.

SMILES	HCV inhibitor	FMDV inh	HCMV antiviral	Lassa entry inh	MARV entry inh
CC(C)(C)OC(=O)[C@H](Cc1ccccc1)NC(=O)c1nc[nH]c1C(=O)N[C@@H](Cc1ccccc1)C(=O)OC(C)(C)C	?	?	-68	·	·
Cc1ccc(CSc2ncc(Cl)c(C(=O)NCc3ccccc3)n2)cc1	·	–	–	–	–
CCOC(=O)C1CCCN(C(=O)c2cc(COc3ccc(C)nc3)on2)C1 (stereo not given)	8.9µM	–	–	–	–
COc1ccc(C(C)=O)cc1CSc1nnc(Nc2ccccc2)s1	?	?	-70	?	18µM
Clc1cccc(Cl)c1Cn1cnc2c(NCc3ccco3)ncnc21	–	–	–	?	?
CNc1cc(C)nc(-n2nc(C)cc2C)n1	–	–	?	–	–
Cc1cc(C(=O)NCc2cc(C)n(C)n2)sc1-c1ccccc1	3.98µM	–	-82.6	–	?
COc1ccccc1CCC(=O)OCC(=O)Nc1cc(C)nn1-c1ccccc1	–	–	–	–	–
CC(=O)Nc1ccc(NS(=O)(=O)c2ccc3c(c2)CC(C)N3C(=O)C2CCC2)cc1 (stereo not given)	·	–	–	?	·
COc1ccccc1NC(=O)CSc1nc2n[nH]c(C)c2c(=N)n1-c1ccccc1Cl	11µM	?	–	?	15µM
Cc1nn(C)c(C)c1S(=O)(=O)N(CC(=O)N1CCN(c2ccccc2)CC1)c1ccc(C(C)C)cc1	·	–	–	–	–
O=C(Nc1ccc2nc3n(c(=O)c2c1)CCCCC3)c1cc([N+](=O)[O-])ccc1F	?	31.6µM	-72.0	·	·
Nc1nc(N)c2nc(CNc3ccc(C(=O)N[C@@H](CCC(=O)O)C(=O)O)cc3)cnc2n1	·	–	·	·	·
O=C(NNC(=O)C12CC3CC(CC(C3)C1)C2)c1ccccn1	?	?	-107	7.9µM	10µM
CN1C(=O)C(C)(C(Nc2ccccc2)c2ccccc2)c2ccccc21 (stereo not given)	·	·	–	·	·
Cc1cc(-c2ccc(C)c(S(=O)(=O)NCc3ccc(Br)cc3)c2)on1	?	–	-64	·	·
COc1ccc(CC(=O)Nc2sc3c(c2C(=O)Nc2c(C)cccc2C)CCCCC3)cc1	·	–	-70	–	–
O=C1CCCN1CCCN=c1c([N+](=O)[O-])nn(-c2ccc(Cl)cc2)n1O	11µM	–	–	?	?
O=C(c1ccc2c(c1)N(Cc1ccc(F)cc1Cl)C(=O)c1ccccc1S2)N1CCC2(CC1)OCCO2	·	–	-68	?	·
O=C(c1ccc(Cl)c(S(=O)(=O)N2CCCC2)c1)N1CCN(c2ccccc2)CC1	?	–	?	?	?
COCCCN(C(=O)c1ccccc1)c1nc(-c2ccc(OC)cc2)cs1	13µM	–	–	·	·
COc1ccccc1/C=C/C(=O)c1cc(Br)ccc1OC(=O)c1ccco1	?	?	–	–	?
CCOC(=O)c1c(C)oc2ncnc(Nc3cc(Cl)ccc3OC)c12	·	–	–	?	·
O=C(Nc1ccc(N2CCCC2)c(Cl)c1)c1ccc([N+](=O)[O-])o1	?	–	-89	?	8.9µM
CC[n+]1c(/C=C/N(C)c2ccccc2)n(-c2ccccc2)c2ccc(-c3nc4ccccc4s3)cc21	5.6µM	6.3µM	·	2.5µM	?
SMILES	HCV inhibitor	FMDV inh	HCMV antiviral	Lassa entry inh	MARV entry inh
O=C(c1ccccc1C(F)(F)F)N1CCOc2c(cc(-c3nc4ccccc4s3)cc2OC2CCOC2)C1 (stereo not given)	·	–	·	·	·
CN(C)Cc1ccccc1-c1nccc(N(C)Cc2ccco2)n1	·	–	·	·	·
OCCN(CCO)CC(O)COc1ccc(C23CC4CC(CC(C4)C2)C3)cc1 (stereo not given)	?	–	-62	?	?
Cc1nc2ccc(NC(=O)c3ccc(C)c(S(=O)(=O)N4CCOCC4)c3)cc2s1	10µM	?	-72	·	·
Brc1ccc(C2=Nn3c(Cn4nnc5ccccc54)nnc3SC2)cc1	–	–	–	·	·
COc1ccc(CCN2C(=O)CS/C2=N\NC(=O)c2ccc(C(C)(C)C)cc2)cc1OC	?	32µM	–	–	–
COC(=O)C1=C(C)N(Cc2ccccc2)C(=NCCc2ccccn2)NC1c1cccc(F)c1 (stereo not given)	·	·	·	·	–
CCN1CCN(Cc2ccc(NC(=O)c3ccc(C)c(NC(=O)c4ccc5n[nH]nc5c4)c3)cc2C(F)(F)F)CC1	–	–	–	·	·
S=C(NCCc1ccccc1)Nc1ccc(Br)cc1	–	–	-75	–	?
CCOC(=O)c1c(-c2ccccc2)nnn1-c1nc(OCC)nc(N2CCCCC2)n1	6.31µM	?	?	?	?
COCCNc1nc(SCC(=O)N2CCN(c3ccccc3OC)CC2)nc2ccccc12	10µM	?	–	–	?
COc1ccc(N2CCN(c3ncnc4scc(-c5ccc(F)cc5)c34)CC2)cc1	?	28.2µM	–	–	?
O=C(COC(=O)c1ccc([N+](=O)[O-])o1)Nc1nc2ccccc2s1	10µM	–	–	–	–
O=C(c1ccc(NS(=O)(=O)c2cccc(F)c2)cc1)N1CCCCC1	–	–	-73.2	·	·
O=C1C(Cl)=C(NCCc2ccccc2)C(=O)c2ccccc21	?	–	-64.0	?	?
COc1ccc2nc(NC(=O)CN(C)S(=O)(=O)c3cccs3)sc2c1	?	–	-72	–	–
O=C(N/N=C/c1ccc2cccc(OCc3ccccc3)c2n1)c1ccc(Br)cc1	?	?	–	?	16µM
CCC(C(=O)N1CCN(c2ccccc2)CC1)n1c(C)c2cnn(-c3ccccc3)c(=O)c2c1C (stereo not given)	·	?	–	–	–
O=C(Nc1ccc(F)cc1)c1nn(-c2ccccc2)c(=O)cc1Cl	6.3µM	22µM	-100	?	7.1µM
CCCCCn1c(CCCNC(=O)c2cccc(C)c2)nc2ccccc21	·	?	-85	?	–
CC(C)Oc1ccc(CNC(=O)c2cnc3sc(N4CCCCC4)nn3c2=O)cc1	·	–	–	?	·
Nc1ccc(C(=O)N2CCN(S(=O)(=O)c3ccc(Br)cc3)CC2)cc1[N+](=O)[O-]	–	–	-60.9	–	–
O=C(Nc1cccc(S(=O)(=O)N2CCCCCC2)c1)c1ccc2ccccc2n1	?	–	–	–	–
O=C(COc1ccc(Cl)cc1)N1CCCC1	–	–	–	–	–
CCOC(=O)C1CCN(C(=O)COc2ccc(Cl)cc2)CC1	–	–	–	–	?
SMILES	HCV inhibitor	FMDV inh	HCMV antiviral	Lassa entry inh	MARV entry inh
CS(=O)(=O)CCNCc1nc(-c2ccc3ncnc(Nc4ccc(F)c(Cl)c4)c3c2)cs1	·	·	·	–	·
NC(=O)c1ccc[n+]([C@H]2O[C@@H](COP(=O)([O-])OP(=O)(O)OC[C@H]3O[C@@H](n4cnc5c(N)ncnc54)[C@H](O)[C@@H]3O)[C@H](O)[C@@H]2O)c1	–	–	·	·	·
Cc1ccc(NC(=O)N[C@H]2CC[C@@]34CCCN3C(=O)CCC[C@H]4[C@H]2C)cc1	·	·	–	·	·
O=C(O)C1CCC(CNS(=O)(=O)c2ccccc2)CC1 (stereo not given)	–	–	–	–	–
O=C(NCc1ccccn1)Nc1cc(Cl)cc(Cl)c1	–	–	–	·	·
O=C(NC(C(=O)N/N=C/c1cccc2ccccc12)c1n[nH]c(=O)c2ccccc12)c1ccccc1 (stereo not given)	22µM	–	–	?	?
Cc1ccnc(NC(=O)CNC(=O)c2ccccc2Br)c1	–	–	–	·	·
Cc1nc(C)c(C(=O)NNS(=O)(=O)c2ccc3ccccc3c2)s1	13µM	–	-73	?	–
CC1CCN(S(=O)(=O)c2cc(C(=O)N3CCN(c4ccccc4)CC3)ccc2Br)CC1	·	–	-76	·	·
COc1ccc(N=Nc2nc(-c3ccccc3)c(-c3ccccc3)[nH]2)cc1	?	–	–	–	?

Source: PubChem BioAssay (National Center for Advancing Translational Sciences (NCATS))
